From PubChem BioAssay (NCATS) come the findings set out here.

Inconclusive results are not listed. Active and inactive are the calls of the source. Calls come from the whole dose curve; as a rule, active = well fitted inhibition curve with a large enough effect; inconclusive = small, poorly fitted or top-dose-only effect; inactive = no such curve, though single readings can be large or run the other way.

For the test, the system named is Zika virus NS2B-NS3 protease (linked construct). The experiment in a line: Primary screen NINDS Rhodamine qHTS for Zika virus inhibitors (AID 1347160). Note: nearly all actives have a fitted effect of over 55% in size. The following applies: purified NS2B-NS3 protease, Rhodamine110 substrate fluorescence; series mostly up to 57.1 µM. An excerpt:
Avindra Nath, Ph.D., National Institute of Neurological Disorders and Stroke (NINDS), Bethesda, MD
Radhakrishnan Padmanabhan, Ph.D., Georgetown University (GU), Washington D.C.
Zika Virus causes congenital defects, including microcephaly and is associated with Guillain-Barre syndrome, eningoencephalitis and myelitis in infected adult. […] Using a target-based approach, we hope to establish a screening paradigm to uncover novel, cell-active NS2B-NS3 protease (Zika Virus) specific inhibitors from NCATS' collection of small molecules using qHTS.
Four assay panel was created to identify potential Zika Virus inhibitors. Namely, (1) GU unlinked NS2B-NS3 AMC tagged protease qHTS, (2) GU unlinked NS2B-NS3 Rhodamine tagged protease qHTS, (3) NINDS linked NS2B-NS3 AMC tagged protease qHTS, (4) NINDS linked NS2B-NS3 Rhodamine tagged protease qHTS. Active compounds were re-acquired and re-screened to confirm inhibition. Inhibitors were further screened against various confirmatory and counterscreens in dose response format.
Early Translation Branch (ETB)
National Center for Advancing Translational Sciences (NCATS), Rockville, MD
National Institute of Health (NIH), Bethesda, Maryland
For the linked assay, Nath lab (NINDS) provided the purified linked NS2B-NS3 protease which is consists of hydrophilic domain of NS2B linked to the NS3 protease domain by a flexible (-[…]-) linker. Control compound aprotinin is obtained from Thermo Scientific (#78432; Waltham, Massachusetts). Rhodamine110 substrate ([N-Cbz]-Nle-Lys-Arg-Arg-Rhod110-Arg-Arg-Lys-Nle-[N-Cbz]) was purchased from either Genscript or Bachem.
1536-well Protease (Rhodamine110 Substrate) Assay:
Briefly, 3 microL of enzyme (25 nM final concentration), in assay buffer (10 mM Tris-HCl pH 8.0 with 0.01% Tween 20) were dispensed into a 1,536-well solid-bottom black plate (Greiner Bio One, Monroe, NC). Twenty-three nL of compounds (final concentration range 7.28 nM to 114 microM) or control Aprotinin (final concentration range 3.47 nM to 114 microM) were transferred via Wako Pin-tool (Wako Automation, Richmond, VA). Samples were incubated (room temperature, protected from light) for 15 minutes followed by a 1 microL Rhodamine110 substrate addition (1.5 microM final concentration). Plates were then immediately read on a ViewLux High-throughput CCD imager (PerkinElmer, Waltham, MA) equipped with FITC fluorescence optics (480(20) nm excitation, 540(25) nm emission), then incubated (room temperature, protected from light) for 15 minutes (~15% conversion). The change in fluorescence intensity over the 15-minute reaction period was normalized against no-inhibitor and no-enzyme controls and the resulting percent inhibition data were fitted to a 4-parameter Hill equation. Aprotinin was used as intraplate control.
A general note: qHTS replaces the single test concentration by a dilution series.
Turning to `NC(=NCCCCCCN=C(N)/N=C(\N)Nc1ccc(Cl)cc1)/N=C(\N)Nc1ccc(Cl)cc1`, the call was inactive.
As to `Cc1ccc(C(=O)C(C)CN2CCCCC2)cc1` (stereo unspecified), the call was inactive.
With `COC(=O)C1=C(C)NC(C)=C(C(=O)O[C@@H]2CCCN(Cc3ccccc3)C2)[C@@H]1c1cccc([N+](=O)[O-])c1` the entry was “inactive”.
Consider `Nc1ccn([C@@H]2O[C@H](CO)[C@@H](O)C2(F)F)c(=O)n1`, for which the outcome was inactive.
For the compound `CN1[C@@H]2CC[C@H]1CC(OC(=O)c1c[nH]c3ccccc13)C2` (stereo partly specified), the call was inactive.
With `Cc1ccccc1C(=O)Nc1ccc(C(=O)N2CCCC(N(C)C)c3ccccc32)cc1` (stereo unspecified) the entry was “inactive”; with `O=C(OCCOCCO)c1ccccc1Nc1cccc(C(F)(F)F)c1`, “inactive”; with `O=c1[nH]c(=O)n([C@H]2CCCO2)cc1F`, “inactive”.
Take `OC[C@H]1O[C@H](O[C@]2(CCl)O[C@H](CCl)[C@@H](O)[C@@H]2O)[C@H](O)[C@@H](O)[C@H]1Cl`: the compound was classed as inactive.
`COc1cccc(OC)c1C(=O)N[C@@H]1C(=O)N2[C@@H]1SC(C)(C)[C@@H]2C(=O)O`: the result was inactive.
Then `C#C[C@]1(OC(C)=O)CC[C@H]2[C@@H]3CCC4=C[C@@H](OC(C)=O)CC[C@@H]4[C@H]3CC[C@@]21C`, with “inactive”.
On to `CC(=O)OCC(=O)[C@@]1(O)[C@H](C)C[C@H]2[C@@H]3CCC4=CC(=O)C=C[C@]4(C)[C@@]3(F)[C@@H](O)C[C@@]21C`, for which the result was inactive.
`CC(C)(C)NC(=O)[C@@H]1CN(Cc2cccnc2)CCN1C[C@@H](O)C[C@@H](Cc1ccccc1)C(=O)N[C@H]1c2ccccc2C[C@H]1O`: the call was inactive.
For the compound `CN(C)CCCOc1nn(Cc2ccccc2)c2ccccc12`, the compound was classed as inactive.
As to `CC(CCc1ccccc1)NCC(O)c1ccc(O)c(C(N)=O)c1` (stereo unspecified), the result was inactive.
For the compound `CN1CCN(C(c2ccccc2)c2ccccc2)CC1`, the call was inactive.
With `CC(C)(C)CC(C)(C)c1ccc(OCCOCC[N+](C)(C)Cc2ccccc2)cc1`, the compound was called inactive.
On to `CC(=O)OCC(=O)[C@@]1(O)CC[C@H]2[C@@H]3CCC4=CC(=O)C=C[C@]4(C)[C@H]3[C@@H](O)C[C@@]21C`, for which the result was inactive.
With `CN1CCC[C@@H]1c1cccnc1` the entry was “inactive”; with `COc1ccc(CN2CCN(C(c3ccc(F)cc3)c3ccc(F)cc3)CC2)c(OC)c1OC`, “inactive”; with `CN1C(CCl)Nc2cc(Cl)c(S(N)(=O)=O)cc2S1(=O)=O` (stereo unspecified), “inactive”.
`COC(=O)CCc1ccc(OCC(O)CNC(C)C)cc1` (stereo unspecified): the outcome was inactive.
With `CC(C)n1nc(-c2cc3cc(O)ccc3[nH]2)c2c(N)ncnc21` the entry was “inactive”.
Regarding `CCCCS(=O)(=O)N[C@@H](Cc1ccc(OCCCCC2CCNCC2)cc1)C(=O)O`, the compound was called inactive.
With `Cc1nc2n(c(=O)c1CCN1CCC(c3noc4cc(F)ccc34)CC1)CCC[C@H]2O` the entry was “inactive”.
With `CC(=O)O[C@]1(C(C)=O)CC[C@H]2[C@@H]3C[C@H](C)C4=CC(=O)CC[C@]4(C)[C@H]3CC[C@@]21C` the entry was “inactive”.
